Rows were chosen to be rich in hits. Some 10% of all compounds tested hit in one or more screens of this group.
PLK1 PBD inh = inhibitors of human PLK1 polo-box domain binding; AID 720504; Plk1 PBD binding of FITC phosphopeptide, fluorescence polarization; P53350; Potency, µM, for inactives: max response, negative = inhibition, actives largely listed as inhibitors; 360,000 compounds, 2.8% hits; note: potency is the fitted concentration of half-maximal effect; series mostly up to about 57 µM; nearly all actives have a fitted effect of over 65% in size
Mm-Cpn inhibitor = M. maripaludis TRiC chaperonin inhibition; purified Mm-Cpn ATPase, ADP Transcreener TR-FRET; Potency, µM (top dose mostly 76.9 µM), inactives show at the highest dose activity, negative = inhibition, most hits filed as inhibitors; 330,000 compounds, 0.031% hits; AID 504842; note: potency is the fitted concentration of half-maximal effect; nearly all actives have a fitted effect of over 80% in size
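ATP (10 uM final) was added to archaeal chaperonin (25 nM final) after 10 min exposure to test compound at 37°C; after 30 min further incubation, ADP was detected by competitive TR-FRET.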
VDR inh = vitamin D3 receptor (human) inhibition; VDR-SRC2-3 peptide fluorescence polarization, 2 h; Potency, µM, inactives show max response, negative = inhibition, hits mostly inhibitors; 400,000 compounds, 0.93% hits; note: potency is the fitted concentration of half-maximal effect
Target sequence (P11473 whole entry, looked up): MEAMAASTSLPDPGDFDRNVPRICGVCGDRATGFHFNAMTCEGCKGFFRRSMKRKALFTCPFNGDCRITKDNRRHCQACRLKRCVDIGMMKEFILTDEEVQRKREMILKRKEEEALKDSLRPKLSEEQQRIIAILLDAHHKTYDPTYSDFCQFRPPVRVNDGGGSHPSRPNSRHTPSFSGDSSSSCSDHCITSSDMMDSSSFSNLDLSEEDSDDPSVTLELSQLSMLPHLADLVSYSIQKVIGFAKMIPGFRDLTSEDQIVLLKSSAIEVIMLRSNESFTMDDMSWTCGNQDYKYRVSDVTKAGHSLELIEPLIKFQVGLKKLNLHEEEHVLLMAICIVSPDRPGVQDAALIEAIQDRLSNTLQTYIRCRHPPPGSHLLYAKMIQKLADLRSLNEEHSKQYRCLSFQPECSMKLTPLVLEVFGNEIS
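FP read-out; VDR + SRC2-3 coactivator peptide; 23 nl compound by pintool; 2 h RT incubation; reagents held at 4 deg C, protected from light.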
G9a inh = blocks human histone lysine methyltransferase G9a; Q96KQ7; G9a H3K9 monomethylation, AlphaScreen, 2 h; Potency, µM (highest dose often 102 µM), for inactives: at the top dose activity, negative = inhibition, actives largely listed as inhibitors; 350,000 compounds, 8.8% hits; AID 504332; note: potency is the fitted concentration of half-maximal effect; nearly all actives have a fitted effect of over 75% in size
Target sequence (Q96KQ7 913-1193 limits assumed): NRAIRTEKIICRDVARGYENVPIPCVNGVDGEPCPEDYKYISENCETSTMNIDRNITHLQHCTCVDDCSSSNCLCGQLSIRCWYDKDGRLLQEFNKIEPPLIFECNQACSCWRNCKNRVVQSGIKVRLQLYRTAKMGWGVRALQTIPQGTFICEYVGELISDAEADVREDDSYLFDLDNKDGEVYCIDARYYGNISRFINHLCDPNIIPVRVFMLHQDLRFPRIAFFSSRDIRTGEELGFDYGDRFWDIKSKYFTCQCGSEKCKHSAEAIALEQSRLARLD
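Chemiluminescent proximity detection of H3K9 monomethylation, read after 10 min bead incubation in the dark. Reaction: 20 nM G9a, 500 nM biotin-H3K9 peptide, 20 uM SAM cofactor, 2 h, room temperature, following 15 min enzyme-compound preincubation.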
CCT modulator = modulators of cytosolic chaperonin (CCT/TRiC) activity | purified chaperonin ATPase assay, HTRF ADP detection, 30 min | 360,000 compounds, 0.3% hits | activity change, % (test concentration not listed), hits read low | AID 651819; in the data active = activity change below about -30%
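ATPase activity: ADP formed was measured by HTRF Transcreener (665/615 nm ratio) after 30 min at 37 deg C with 10 uM ATP. Compounds screened at one 76 uM concentration against 40 or 20 nM TRiC in Tris pH 7.4/KCl/MgCl2/DTT buffer.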
Sfp inh = inhibitors of Bacillus subtilis Sfp phosphopantetheinyl transferase | Q9F4F7 | Biochemical Sfp PPTase activity, qHTS | Potency, µM, for inactives: largest response in the series, negative = inhibition, usual class: inhibitors | 310,000 compounds, 3.5% hits;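 note: the enzyme is Sfp with the accession as filed and its product quenches rhodamine fluorescence; potency is the fitted concentration of half-maximal effect; 0% = enzyme reaction without inhibitor and -100% = no enzyme wells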
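After 15 min at room temperature with compound, 15 nM Sfp received 5 uM rhodamine-CoA plus 12.5 uM BHQ-2-ybbR (50 mM Hepes pH 7.6, 10 mM MgCl2). Rate came from the fluorescence difference over 30 min, ex 525/em 598 nm.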
* hit, by the source's call; u = inconclusive; x = no result shown; [ ] = dose if it differs, or a comment. Unless noted, calls come from the whole dose curve; as a rule, active = well fitted curve in the direction sought with a large enough effect; inconclusive = small, poorly fitted or top-dose-only effect, or another doubt; inactive = no such curve, though single readings can be large; an effect the other way counts as inactive or inconclusive. Unless noted, % is set by controls: 0 for no effect and ±100 for the full control effect.

SMILES | PLK1 PBD inh | Mm-Cpn inhibitor | VDR inh | G9a inh | CCT modulator | Sfp inh
O=C(COC(=O)c1ccccc1O)Nc1ccc(N2CCOCC2)cc1 | -12% | -1% | -2% | u | 0 | x
O=C(O)c1ccccc1C(=O)Nc1ccc(Br)c2cccnc12 | -6% | -1% | 9% | -37%[59 µM] | 2 | 40µM*
CCOc1ccc(CNC(=O)c2ccc3c(c2)c(C)c(C)n3Cc2ccc(Cl)cc2)cc1 | x | x | 2% | -24%[59 µM] | x | x
CC(C)[C@@H]1NC(=O)c2cc([N+](=O)[O-])cc(F)c2NCCC[C@@H](C(N)=O)NC(=O)[C@H](CO)NC1=O | x | 0% | x | 40µM* | x | 2%
COc1cc(/C=C/C(=O)OCC(=O)NCc2ccco2)ccc1O | -7% | 0% | -14% | 40µM* | 0 | x
CC1Cc2ccccc2N1C(=O)CCS(=O)(=O)c1ccc2c(c1)NC(=O)CS2 (configuration not stated) | 19µM* | 4% | u | 50% | 1 | 13%
CCOC(=O)c1sc(NC(=O)c2c(C)nn(Cc3ccccc3)c2C)cc1C | 3% | -18% | 11% | 50µM* | 2 | -5%
CSc1nc(SCCO)c2sc3nc(-c4ccco4)c4c(c3c2n1)CC(C)(C)OC4 | -20% | -16% | -13% | u | 0 | 20µM*
COC(=O)c1ccc(NC(=O)CC2C(=O)N(c3ccccc3)C(=O)N2Cc2cccs2)cc1 (configuration not stated) | x | x | 18% | -7%[59 µM] | x | x
Cn1c(CNc2ccc(O)cc2)nc2ccccc21 | -6% | -6% | 3% | u | -3 | 79µM*
Cc1ccc(OCC(O)CN2CCN(Cc3ccc4c(c3)OCO4)CC2)c(C)c1 (configuration not stated) | -11% | -1% | 5% | -6%[59 µM] | 1 | 8%
O=C(c1ccco1)N1C(=O)c2cccc3cccc1c23 | 5.3µM* | -8% | -5% | 5%[12.7 µM] | 3 | 9%
Cc1n[nH]c(C)c1S(=O)(=O)N1CCC(C(=O)Nc2cccc(F)c2)CC1 | -1% | 3% | 7% | u | 2 | 10%
O=C1COc2ccc(C(=O)COC(=O)c3ccccc3[N+](=O)[O-])cc2N1 | -1% | -1% | -10% | u | 1 | x
Cc1cccc(C(=O)Nc2cccc(OCc3cc(=O)n4c(C)csc4n3)c2)c1 | x | x | 3% | -32%[59 µM] | x | x
CC(C)n1c(-c2ccco2)csc1=Nc1cccnc1 | -9% | -1% | u | 13µM* | -1 | -13%
COc1ccc(C(=S)N2CCOCC2)cc1OC(=O)c1ccccc1Cl | 19µM* | 0% | -21% | 11µM* | 1 | 56µM*
Cc1cccc(NC(=O)/C(C#N)=C/c2ccc(Cl)cc2)n1 | -13% | -5% | -14% | -31% | -3 | 4%
CCS(=O)(=O)N1CCc2cc(C(=O)NCc3ccccc3OC)ccc21 | x | x | 5% | u | x | x
O=C(Cn1c(=O)n(Cc2ccco2)c(=O)c2sc3ccccc3c21)Nc1ccc(F)cc1F | x | x | -13% | -4%[59 µM] | x | x
Cc1cc(N)ncc1[N+](=O)[O-] | -1% | x | -8% | x | 0 | x
Cc1nn(CC(=O)NCCc2ccc(Cl)cc2)c(=O)c2cc3cc(F)ccc3n12 | x | x | 6% | 14%[59 µM] | x | x
C=C(C)C(=O)Nc1cccc(C2=NOC3(C2)C[C@@H](C(N)=O)N(C(=O)c2ccc(Cl)cc2)C3)c1 (some centres not stated) | 24µM* | 0% | -7% | u | 0 | 5%
O=C(O)CCc1ccc(-c2cccs2)n1CCc1ccccc1 | -18% | -2% | -2% | x | -1 | 20µM*
CCCc1cc(N2CCN(c3cc(Cl)ccc3C)CC2)n2cnnc2n1 | x | x | -6% | 10%[59 µM] | x | x
SMILES | PLK1 PBD inh | Mm-Cpn inhibitor | VDR inh | G9a inh | CCT modulator | Sfp inh
COC(=O)CSc1nc(SC)nc2c1sc1nc(-c3ccco3)c3c(c12)CC(C)(C)OC3 | -11% | x | -5% | x | -3 | x
Cc1cc(=O)n(CC(=O)Nc2ccc(Cl)c(Cl)c2)c(-n2nc(C)cc2C)n1 | x | x | 7% | 34%[59 µM] | x | x
Cc1c(O)c(=O)c2ccccc2n1C | -6% | u | 3% | 45µM* | -1 | -27%
CC(C)C(=O)Nc1cc(S(=O)(=O)N2CCOCC2)ccc1N1CCCCC1 | 24µM* | -1% | 71µM* | x | -3 | x
CC(=O)N1CCN(CC(=O)Nc2sccc2C#N)CC1 | 24µM* | 1% | -5% | 52% | -1 | 0%
O=C(Nc1ccc2nc(-c3ccco3)[nH]c2c1)c1ccco1 | -3% | 1% | -7% | 71µM* | -6 | 45µM*
O=C(NCCN1CCOCC1)C1(C(F)(F)F)C/C(=C\CCO)CCCO1 (configuration not stated) | x | x | -12% | x | x | -2%
Cc1cccc(N=C2NC(=O)/C(=C/C=C/c3ccco3)S2)c1C | 15µM* | -2% | u | 18µM* | -3 | 40µM*
Fc1ccc(CNc2ncnc3onc(-c4ccc(F)cc4)c23)cc1 | x | x | 13% | -14%[59 µM] | x | x
COC(=O)c1sc(NC(=S)NNC(=O)c2c(Br)c(C)nn2C)c(C(=O)OC)c1C | 27µM* | -13% | 1% | x | -1 | -14%
CCOC(=O)N1CCN(Cc2nc(N)nc(Nc3ccc(Oc4ccccc4)cc3)n2)CC1 | -13% | 1% | u | 32µM* | -1 | -3%
Cc1cc(C)cc(NC(=O)N2CCC(N3CCCCC3)CC2)c1 | x | x | 10% | 1%[59 µM] | x | x
O=C(CN1N=C(c2ccc(Cl)cc2)CCC1=O)NCc1ccc(F)cc1 | x | x | 0% | 5%[59 µM] | x | x
CC(=O)N1CCN(c2ccccc2NC(=O)COc2ccc(Br)cc2)CC1 | -4% | -1% | 11% | -13%[12.7 µM] | 1 | 0%
CSCC[C@H](NC(=O)[C@@H]1CCCN1C(=O)CNC(=O)[C@H](CCCCN)NC(=O)[C@H](Cc1cnc[nH]1)NC(=O)[C@H](CO)NC(=O)[C@H](CC(C)C)NC(=O)[C@H](CCCNC(=N)N)NC(=O)[C@@H]1CCCN1C(=O)[C@H](CCCNC(=N)N)NC(=O)[C@H](CCC(N)=O)NC(=O)[C@H](CCCNC(=N)N)NC(=O)[C@H](CCCNC(=N)N)NC(=O)[C@H](Cc1ccccc1)NC(=O)[C@@H](N)CCCCN)C(=O)N1CCC[C@H]1C(=O)N[C@@H](Cc1ccccc1)C(=O)O | x | x | 0% | x | x | 11%
O=C(CN1C(=O)NC2(CCCc3ccccc32)C1=O)N1CCCCC1 (configuration not stated) | -3% | 2% | 14% | 50µM* | -1 | x
